This passage reports binding signal results from paper PMC6212790, “How bacterial xenogeneic silencer rok distinguishes foreign from self DNA in its resident genome”.

Over roughly 33,000 sequences, “e-score” has its median near -0.037; the highest 2% begin near 0.34. The sample as a whole holds a higher share of the highest values than the screen did.

In the test the target is T1, GST-Rok (full length) (Bacillus subtilis subsp. subtilis str. …, UniProt O34857 1-191).
T1 sequence: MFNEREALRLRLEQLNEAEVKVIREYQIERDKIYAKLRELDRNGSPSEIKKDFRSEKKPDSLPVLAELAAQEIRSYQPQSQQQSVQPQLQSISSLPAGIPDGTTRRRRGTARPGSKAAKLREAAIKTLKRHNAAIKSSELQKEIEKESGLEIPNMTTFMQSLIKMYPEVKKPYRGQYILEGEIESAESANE
The experiment in a line: protein binding microarray; Rok is a gene silencer of Bacillus subtilis; high values mean tight binding. The settings on record: protein: recombinant; tags: GST (pTH5325, pDEST15-Magic modified); dsDNA, one strand shown. In outline:
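Every oligonucleotide joins a 25-mer constant primer to a 35-mer variable part drawn from a de Bruijn sequence of order 10, so each non-palindromic 8-mer appears at least 32 times and each palindromic 8-mer 16 times. The preference for every 8-mer is reported as a unitless, rank-based enrichment score (E-score). This score spans 0.5 for the most favored 8-mer to −0.5 for the most disfavored.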
As for CCTTACCG, the binding signal was 0.0725 E-score.
The value for AAGGTAGA was 0.288 E-score.
The value for ACCGGCCG was -0.0951 E-score.
The value for CATGCTGA was -0.132 E-score.
As for CATATACA, the binding signal was 0.258 E-score.
Turning to GATATAGC, the binding signal worked out at 0.0453 E-score.
In the case of AGCTAGAA it was 0.329 E-score; in that of ATGCATGG, 0.0449 E-score.
As for AAACTATG, the binding signal is 0.195 E-score.
In the case of AATAATGT it was 0.222 E-score; in that of AATATAGA, 0.365 E-score; in that of AGTAGTGA, 0.0919 E-score.
The value for GATGAACC was -0.136 E-score.
In the case of AACGGTTC it was 0.108 E-score; in that of ATGAGATC, 0.0598 E-score.
CTATAAAA: the binding signal came out at 0.23 E-score.
In the case of CCTACTAG it was 0.0992 E-score; in that of AACGAAGC, -0.108 E-score.
The value for CGTTTTAA was 0.191 E-score; that for TAATTTAA was 0.356 E-score.
Take AGTATTTC: the binding signal came out at 0.332 E-score.
CGTTTGTC: the binding signal came out at -0.0759 E-score.
The value for AGGCTTAA was -0.159 E-score; that for TCTAGTCA was 0.183 E-score.
The value for ATGGGCCG was -0.146 E-score.
Turning to ATACAATA, the binding signal came to 0.359 E-score.
The value for AGTTTCTA was 0.402 E-score; that for ATATACGA was 0.23 E-score; that for GGAGGTGA was -0.124 E-score.
In the case of CGCGTTAG it was 0.07 E-score; in that of AACTATAA, 0.326 E-score; in that of CTATCTAA, 0.264 E-score.
The value for AGTGAAAC was -0.00421 E-score; that for GAGAACTA was 0.326 E-score; that for CATAATAG was 0.243 E-score.
As to ATCGAAAA, the binding signal was found to be 0.0373 E-score.
The value for ATAAACAA was 0.0341 E-score; that for ATTTGGCC was -0.00123 E-score.
With AACATCAA, the binding signal stood at 0.0614 E-score.
In the case of GGGCAGCA it was -0.184 E-score; in that of CAACGAGC, -0.148 E-score; in that of TATACTAA, 0.364 E-score.
In the case of GGTTTCTA it was 0.334 E-score.
The value for AGTATAGA was 0.159 E-score; that for ATCAATTG was 0.221 E-score.
On to ACCGCACT, for which the binding signal was 0.0535 E-score.
In the case of CCTGTAGA it was 0.0279 E-score.
In the case of GTAGTTCA it was 0.217 E-score; in that of ACTAGTCT, 0.248 E-score.
With AATCTATC, the binding signal worked out at 0.377 E-score.
As for AATACAAA, the binding signal was 0.206 E-score.
The value for CATGTAGA was 0.374 E-score; that for TAGTTACA was 0.349 E-score.
As to CCGATCCG, the binding signal is -0.19 E-score.
The value for GGTAATCA was 0.0323 E-score; that for CCTAACAG was 0.0291 E-score.
The value for AGTTAAAA was 0.197 E-score; that for AACTAATG was 0.339 E-score.
The value for AGATATCC was -0.0591 E-score; that for CAGTACGA was -0.048 E-score; that for AGGCCTCA was -0.155 E-score.
CCTTTCTA: the binding signal turned out to be 0.158 E-score.
As for ACCATCTC, the binding signal was -0.0707 E-score.
The value for CGCATTAA was 0.0651 E-score.
In the case of AGTACTAT it was 0.388 E-score.
The value for GGTAGAAC was 0.374 E-score; that for ATGTTATC was 0.206 E-score.
In the case of CTAGTAAA, the binding signal is 0.328 E-score.
The value for ATGGTATC was 0.165 E-score; that for CTACTAAA was 0.357 E-score.
The value for GCAGTATA was 0.275 E-score; that for ATAACACG was 0.22 E-score.
The value for AAATAGTT was 0.4 E-score.
Regarding ACTTTCTA, the binding signal was 0.386 E-score.
Take ATCCTAAG: the binding signal came to -0.0403 E-score.
In the case of CACATATA it was 0.261 E-score; in that of AGCCATAT, 0.162 E-score.
In the case of ATGTTGGC it was 0.0169 E-score; in that of AAACTAGC, 0.362 E-score.
As to GATACTAC, the binding signal is 0.278 E-score.
In the case of GTACTAAA it was 0.241 E-score.
The value for CTAACGCA was 0.101 E-score; that for GTTATATA was 0.296 E-score; that for GATAGATC was 0.273 E-score.
The value for ACTAGTGA was 0.172 E-score; that for CGTTACTC was -0.0623 E-score.
GTAGGAAC: the binding signal is 0.0415 E-score.
The value for CACTTTAG was -0.146 E-score.
The value for GGGAAATA was 0.127 E-score; that for GGTAGATA was 0.451 E-score; that for AGATGTAA was 0.17 E-score.
In the case of CAGTAGTA it was 0.343 E-score.
For ATAACTAA, the binding signal is 0.26 E-score.
For the sequence CGGCCAAC, the binding signal was -0.111 E-score.
With ATGAATTG, the binding signal came out at 0.0516 E-score.
The value for TAAAAATA was 0.369 E-score; that for ATATTAAT was 0.345 E-score.
In the case of AATGTACA it was 0.347 E-score.
The value for ATAGCAGA was 0.144 E-score; that for AACTATCG was 0.316 E-score.
As to TGATTCAA, the binding signal was -0.164 E-score.
In the case of AAGCTAGC it was 0.137 E-score; in that of AAACTCCA, -0.0432 E-score.
The value for CAAATACC was 0.126 E-score; that for CAGTAACA was 0.0586 E-score.
In the case of AAATACAG it was 0.264 E-score; in that of GCATGGGC, -0.196 E-score; in that of AACTACGC, 0.201 E-score.
As for GCTCCGGA, the binding signal amounted to -0.102 E-score.
In the case of AAGCAGAA it was 0.142 E-score; in that of ATTATAGA, 0.353 E-score; in that of ATGGACAT, 0.0858 E-score.
In the case of AGACTAAA it was -0.0347 E-score; in that of CACATGTA, 0.284 E-score; in that of ATGTCCGG, -0.00967 E-score.
In the case of ACCGGTAG it was 0.374 E-score; in that of GGTTAGTA, 0.0365 E-score.
With CAACTATA, the binding signal is 0.307 E-score.
The value for ACATAACG was 0.157 E-score.
As to AGAAGTAT, the binding signal worked out at 0.334 E-score.
In the case of CGGTATAA it was 0.28 E-score; in that of ACCATGTG, -0.159 E-score; in that of GCAGGGAA, -0.158 E-score.
In the case of AACTACCT it was 0.416 E-score; in that of CAATCTAC, 0.365 E-score; in that of ACCCTAAA, 0.024 E-score.
In the case of AGGTTGAC it was -0.156 E-score; in that of ATTTTACC, 0.351 E-score.
Consider ATACTGTC, for which the binding signal was found to be 0.0898 E-score.
The value for ACATATTC was 0.27 E-score; that for GAGCTAAC was 0.0297 E-score.
The value for AGGCAAGC was -0.186 E-score.
For CAAAACTA, the binding signal amounted to 0.383 E-score.
For the sequence AAGTCGAT, the binding signal worked out at 0.0686 E-score.
In the case of AACTACAA it was 0.34 E-score; in that of CACGTATG, 0.0605 E-score; in that of AGTGGTAC, 0.191 E-score.
Turning to AACTTCGG, the binding signal is -0.044 E-score.
The value for GTACCTGA was 0.102 E-score; that for GATTGTAC was 0.317 E-score; that for AAATATTC was 0.251 E-score.
The value for AGGCTGTA was 0.00795 E-score; that for CAACAGTA was 0.316 E-score.
On to CAGGAGAA, for which the binding signal is -0.111 E-score.
Consider AACTTAAG, for which the binding signal was found to be 0.0622 E-score.
With CGTATGGA, the binding signal worked out at 0.128 E-score.
The value for AGCTGCAC was 0.104 E-score; that for AAACTCTT was 0.188 E-score.
The value for GTCATCTA was 0.113 E-score.
In the case of AATTTACA it was 0.305 E-score; in that of ACCCTGTC, -0.0851 E-score.
Regarding AATGTACG, the binding signal came to 0.192 E-score.
GAATTCTA: the binding signal worked out at 0.357 E-score.
The value for AACTATAT was 0.362 E-score; that for ACCTAGAC was 0.0548 E-score; that for GCTACTAA was 0.199 E-score.
In the case of GCTAGTAC it was 0.181 E-score.
In the case of ATTACCTG it was 0.126 E-score; in that of ATACAAAT, 0.32 E-score.
For CCATGTAG, the binding signal stood at 0.271 E-score.
The value for ACTACAAC was 0.293 E-score; that for CCCTCGTA was -0.134 E-score.
The value for GTCATATA was 0.291 E-score; that for CCTACTAA was -0.00507 E-score.
The value for AATAGAAT was 0.329 E-score; that for CCTCACCG was -0.0671 E-score; that for ATAATACA was 0.237 E-score.
On to AGTTCTAA, for which the binding signal was 0.15 E-score.
In the case of GAGGCATC it was -0.172 E-score; in that of CTTGTCTC, 0.0221 E-score; in that of CTGGCAAA, -0.152 E-score.
With AGTAGAAC, the binding signal was 0.267 E-score.
The value for ACAAATAC was 0.249 E-score; that for AGAAAAAG was 0.0648 E-score.
In the case of CAATGTAC it was 0.263 E-score; in that of CGAATCTC, -0.0708 E-score; in that of CGTCGCAA, -0.166 E-score.
In the case of ATCTAGCA it was 0.339 E-score; in that of GTGATTCA, -0.0295 E-score; in that of CCAGCATA, -0.0442 E-score.
On to CTCTAGTA, for which the binding signal was determined as 0.119 E-score.
In the case of CGATACGA it was -0.0427 E-score; in that of CTAGAAAC, 0.3 E-score; in that of CTCTATAA, 0.0692 E-score.
In the case of AGTAGGTG it was 0.174 E-score.
In the case of AAATTTAC it was 0.336 E-score; in that of CTAGTTAA, 0.349 E-score.
Regarding TACTAATA, the binding signal was 0.346 E-score.
The value for ACATATAG was 0.193 E-score; that for CTCCATTC was 0.0472 E-score.
The value for CGTAGAAA was 0.359 E-score; that for GTATAGAA was 0.329 E-score.
The value for ACTTGTAC was 0.345 E-score; that for AGAAACTC was 0.158 E-score; that for ACTTGTAA was 0.168 E-score.
Consider ACTAATTA, for which the binding signal was found to be 0.438 E-score.
For the sequence CTAACGAG, the binding signal was 0.0146 E-score.
In the case of GAATATAC it was 0.306 E-score; in that of GCTCTCAA, -0.174 E-score.
AATTAAGG: the binding signal came out at 0.158 E-score.
The value for AGAAATTC was 0.228 E-score; that for CTGTACAA was 0.0838 E-score.
Take ATAGTTTG: the binding signal came to 0.364 E-score.
For the sequence AGCTACAA, the binding signal turned out to be 0.205 E-score.
The value for AGCTATAT was 0.337 E-score; that for GAGTAATA was 0.318 E-score.
On to GTACTTAA, for which the binding signal was determined as 0.275 E-score.
In the case of CGAAATTA it was 0.269 E-score; in that of AGGAGTCC, -0.0508 E-score; in that of ACGGTTAG, -0.0112 E-score.
As for GTTATCTA, the binding signal is 0.285 E-score.
The value for ATTGTATA was 0.32 E-score.
The value for ACAGATAT was 0.153 E-score.
Consider ATTCGAAT, for which the binding signal stood at 0.342 E-score.
In the case of ACAGTACG it was 0.142 E-score.
In the case of ATCGTTTC it was 0.14 E-score.
In the case of TACATCTA it was 0.382 E-score; in that of GGTAGCTA, 0.341 E-score.
GCATGTTA: the binding signal was 0.0472 E-score.
As to GACTACTC, the binding signal stood at 0.132 E-score.
The value for AGCGCAAA was 0.0549 E-score.
